# High-throughput results deposited in PubChem by Columbia University Molecular Screening Center.
# In the library only some 1.5% were active in any assay of this set; here they are far more common.
# VCAM1 TNFa inh – inhibitors of TNFa-induced VCAM1 expression, primary screen, imaging, HUVEC, TNFa stimulus, immunofluorescence; inhibition, % at 2 µM; 95,000 tested, 0.48% active; HUVEC TNFa-induced VCAM-1 immunofluorescence, high-content imaging;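 active = inhibition above the batch mean plus 3 SD, with images confirmed as a hit by eye, cut at about 37% in these data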
# HUVEC tox TNFa – cytotoxicity in TNFa-stimulated HUVEC, primary screen, cytotoxicity control for VCAM1 expression modulator project, imaging, Hoechst nuclei count; cell count reduction, % at 2 µM; 93,000 tested, 0.17% active; HUVEC TNFalpha-stimulated, Hoechst cell count; AID 848, 2007;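 active = cell count reduction exceeding the screen mean by over 5 SD, scaled to untreated wells per plate, cut at about 78% in these data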;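 also: cells counted after 24 h of TNF alpha exposure following the 1 h pretreatment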
# HUVEC tox IL1B – cytotoxicity in IL-1B stimulated HUVEC, primary screen, cytotoxicity control for IL-1B NFkB translocation project, imaging, Hoechst nuclear count, IL-1B stimulus | HUVEC cell count loss | cell count reduction, % at 2 µM | 94,000 tested, 0.41% active;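 active = cell count reduction more than 3 SD above the screen-wide mean, cut at about 70% in these data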
# IL1B NFkB pot – enhancers of NFkB p65 translocation in HUVEC – imaging, IL-1B stimulus, high-content imaging, primary screen. 94,000 tested, 0.3% active. activation, % at 2 µM. HUVEC IL-1B NFkB p65 nuclear translocation imaging;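 active = activation above 40%, about the mean plus 3 SD, also judged a hit on visual image review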;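 also: percent activation is computed from the nuclear over cytoplasmic p65 intensity ratio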
# IL1B NFkB inh – inhibitors of IL-1B driven NFkB p65 nuclear import, primary screen, imaging, HUVEC, IL-1B stimulus, high-content imaging | HUVEC IL-1B NFkB p65 nuclear translocation imaging | inhibition, % at 2 µM | 94,000 tested, 0.43% active | AID 796, 2007;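 active = inhibition above about 30% together with a positive call from visual inspection of the well image, limit read from the data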;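 also: nuclear over cytoplasmic p65 intensity ratio measured by imaging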
# Numbers stand for hits; n = inactive; x = no result shown.
SMILES,VCAM1 TNFa inh,HUVEC tox TNFa,HUVEC tox IL1B,IL1B NFkB pot,IL1B NFkB inh
Nc1ccccc1NC(=O)c1ccccc1N,81,93,n,n,n
Cc1cc(C)c(N(C(=O)Cn2nnc3ccccc32)C(C(=O)NC(C)(C)C)c2ccsc2)c(C)c1 (configuration not stated),n,n,n,n,n
CCC(=O)N1c2ccc(S(=O)(=O)CCC(=O)NC3CCCC3)cc2CC1C (configuration not stated),n,n,n,n,n
Cc1cc(=O)n(CC(C)O)c(O)c1C#N (configuration not stated),n,n,89,n,99
Cc1ccc(-n2c(-c3c(-c4ccccc4)noc3C)n[nH]c2=S)cc1,n,n,n,n,n
COc1ccc(NS(=O)(=O)c2cc(C)ccc2NC(=O)c2cc(C)oc2C)cc1,44,n,n,n,n
O=C(NNS(=O)(=O)c1ccc(Br)cc1)c1ccncc1,n,n,n,n,35
CCOC(=O)NC(NC(=O)OCC)C(=O)c1ccc(F)cc1,n,n,n,n,n
C(=C\c1ccccc1)/CN1CCN(c2ncnc3c2oc2ccccc23)CC1,n,n,n,40,n
COc1ccc2c3c(cccc13)NN=C2C,n,n,n,n,30
COc1ccc([N+](=O)[O-])cc1NC(=S)NC(NC(=O)C(c1ccccc1)c1ccccc1)C(Cl)(Cl)Cl (configuration not stated),n,n,n,n,n
CC(=O)CC(c1ccccc1)S(=O)(=O)c1ccc(C)cc1 (configuration not stated),n,n,n,n,n
Cn1cnc2cc(NS(=O)(=O)c3ccc(Br)cc3)ccc21,n,x,n,n,n
CCN(CC)c1ccc(-c2nn3c(-c4ccccc4OC)nnc3s2)cc1,97.3,n,71.0,n,n
CCc1nnc2n1N=C(c1ccc(OC)cc1)CS2,n,n,n,n,n
Cc1c(NC(=O)c2ccccc2N)cccc1C(=O)O,n,n,n,n,n
C=CCn1c(Br)nc2c1c(=O)n(C)c(=O)n2C,n,n,n,49,n
Cc1ccc(CN(CC(=O)NCCc2ccccc2)C(=O)CCCC(=O)Nc2cc(C)on2)cc1,n,n,n,n,n
CCOC(=O)N1CCC(c2cc(=O)n3[nH]cc(C(=O)OC)c3n2)CC1,n,n,n,n,n
Clc1ccc(C2=Nn3c(nnc3-c3cccnc3)SC2)s1,78,n,n,n,n
CCCCC(CC)C(=O)NCc1ccccc1OC (configuration not stated),n,n,n,101,n
COc1ccc(CC(=O)Nc2cccc(-c3nnc(-c4ccccc4)o3)c2)cc1OC,n,n,n,n,n
CCN1CCN(C(c2ccccn2)c2c(NC(=O)c3ccccc3)sc(C)c2C)CC1 (configuration not stated),n,n,x,x,x
CCn1c(SCC(=O)Nc2ccccc2C(=O)OC)nnc1-c1ccoc1C,n,n,n,n,n
N#CC1=C(N)Oc2c(ccc3ccccc23)C1c1cccs1 (configuration not stated),80,n,n,n,n
SMILES,VCAM1 TNFa inh,HUVEC tox TNFa,HUVEC tox IL1B,IL1B NFkB pot,IL1B NFkB inh
CCCc1cc(=O)[nH]c(SCC(=O)NC(=O)OCC)n1,n,n,n,n,n
COc1ccc(OCC(=O)N/N=C2\CCc3ccccc32)cc1,n,n,n,n,53
COc1ccc(S(=O)(=O)Nc2cc3c(C(C)=O)c(C)oc3c3ccccc23)cc1,80,n,n,n,n
COC(=O)C(O)(CC(=O)Nc1ccc(Cl)cc1F)C(F)(F)F (configuration not stated),n,n,n,n,32
COc1ccc(NC(=O)c2ccc(C)cc2Cl)c([N+](=O)[O-])c1,n,n,78.7,n,n
CC(C)C(=O)c1cc2c(cc1NC(=O)c1cccs1)OCCO2,n,n,n,n,32
N#CC1=C(N)Oc2cc(O)ccc2C1c1cccs1 (configuration not stated),n,n,n,n,n
CCOc1ccc(C(C)=O)cc1Cn1nc(C(=O)O)c2ccccc2c1=O,n,n,n,n,n
Cc1cc(C(=O)NCc2ccc(S(N)(=O)=O)cc2)c(C)o1,n,n,n,n,n
CCC(=O)N1c2ccc(S(=O)(=O)CCC(=O)N3CCn4c3nc3ccccc34)cc2CC1C (configuration not stated),82.9,84.0,n,n,n
COc1ccc2nc(NC(=O)c3cc(C)oc3C)sc2c1,n,n,n,n,n
O=C(NCCCO)c1nc2ccccc2s1,n,n,n,42,n
COc1ccc(CNC(=O)CSc2nnc(Cn3nnc4ccccc43)n2C)cc1,n,n,n,n,n
C=CCn1nnc2sc3c(c2c1=O)CCC(C)C3 (configuration not stated),n,n,n,n,48
CCOC(=O)c1c(C)c(C(=O)NC2CCCCC2)c(C)n1CC,n,n,n,154,x
CCOC(=O)c1cnc(-n2nc(C)cc2C)nc1NCc1ccccc1,92,n,n,n,n
Cc1cc(C(=O)NCc2ccc(C(=O)O)o2)c(C)o1,n,n,n,n,n
O=C(O)CN1C(=O)c2cccc(Oc3ccc(Cl)cc3)c2C1=O,n,n,n,n,n
O=C(NCCCN1CCOCC1)c1ccc(CS(=O)(=O)Cc2ccc(Cl)cc2)o1,n,n,n,n,n
Cc1c(C(=O)Nc2ccccc2-c2ccccc2)cccc1[N+](=O)[O-],n,n,n,n,n
CCCc1cc(=O)[nH]c(SCC(=O)Nc2nonc2N)n1,86,n,n,n,n
COC(=O)c1sc2ccccc2c1-n1cccc1C(=O)C(=O)Nc1ccc(OC)cc1,n,n,n,n,n
O=C(CSc1nnc(-c2ccccc2)n1Cc1ccco1)NCc1ccc2c(c1)OCO2,n,n,n,59.1,n
CC(C)(C)C(=O)Nc1nnc(Cc2ccccc2)s1,n,n,n,42,n
Cc1cc(Cl)c(S(=O)(=O)N2CCSCC2)cc1OCC(N)=O,n,n,75,n,n
SMILES,VCAM1 TNFa inh,HUVEC tox TNFa,HUVEC tox IL1B,IL1B NFkB pot,IL1B NFkB inh
Cc1ccc(-n2nc3ccc(NC(=O)c4ccc5c(c4)OCO5)cc3n2)cc1,n,n,n,n,n
Cc1ccccc1S(=O)(=O)Nc1nc2ccccc2nc1N1CCOCC1,n,n,n,n,n
Cn1c(=O)oc2cc(S(=O)(=O)N3CCN(Cc4ccc5c(c4)OCO5)CC3)ccc21,n,n,87,n,n
CC(C)(C)c1nc2ccccc2[nH]1,n,n,n,48,n
O=C(O)CCCCCCNS(=O)(=O)c1ccccc1,n,n,n,n,n
C=C(C)CSc1nc2c(c(=O)[nH]c(=O)n2C)n1CCC(C)C,n,n,n,n,n
